AF4-AF9 inh = MLL-AF4/AF9 protein interaction inhibition; inhibition, % at 10 µM; 350,000 tested, 0.47% active; AlphaScreen, biotin-AF4 peptide binding to FLAG-AF9; P42568; AID 651704;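 active means every replicate reaching a set inhibition limit, whatever the replicate mean, cut at about 25% in these data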;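 further: 0% = plate neutral control median and 100% = total signal loss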
PGC1a acetyl inh = PGC1a acetylation modulation, inhibitor mode; U2OS PGC1a acetylation, AlphaScreen anti-acetyl-lysine; with virally co-expressed GCN5 acetyltransferase; inhibition, % at 15.6 µM; 350,000 tested, 0.17% active; AID 651687;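 active means every replicate shows inhibition of at least 40%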;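 further: 0% = neutral control wells and 100% = positive control wells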
NSD2 HMT inh = NSD2 (human) methyltransferase inhibition; NSD2 peptide methylation, AlphaScreen, 120 min; inhibition, % at 12.5 µM; 310,000 tested, 0.54% active; AID 743445; in the data active means inhibition above about 50%
Env fusion inh = blocks HIV Env-driven cell-cell fusion | HeLa-JRFL Env/CEM21 cell fusion, luciferase | inhibition, % at 12.3 µM | 360,000 tested, 1.1% active | AID 651610;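 active means mean replicate inhibition score of at least 50 and every replicate individually at or above 50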;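 further: 0% = plate neutral controls and 100% = maraviroc near 300 nM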
INS-1E GSIS act = primary screen for activators of insulin secretion dependent on glucose, INS-1E cells, GLuc reporter luminescence | AID 743287 | activation, % at 16.6 µM | 370,000 tested, 0.61% active | INS-1E GLuc reporter insulin secretion, 2-3 h;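 active means lowest replicate activation of at least 40%, so every replicate reaches that level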;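 further: 0% = median of neutral control wells and 100% = median of IBMX positive control wells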
Numbers without * were called inactive; x = not tested or not shown; [ ] = another dose, or the depositor's remark. Shown are actives, neighbours in structure and some others; about 2.1% of the full set was active somewhere.

SMILES | AF4-AF9 inh | PGC1a acetyl inh | NSD2 HMT inh | Env fusion inh | INS-1E GSIS act
CN(C)Cc1c(O)ccc2ccccc12 | 31.4* | -7.1 | x | 2.9 | -3.2
S=c1nc[nH]c2c1[nH]c1ccccc12 | x | 4.9 | -0.6 | x | x
O=C(C1=NN(c2ccccc2)C(=O)CC1)N1CCc2ccccc2C1 | -1.8 | -9.5 | -3.3 | 2.9 | 113.0*
CC(C)(C)OC(=O)N1CCc2onc(-c3ccc(Br)cc3)c2C1=O | -1.5 | -21.8 | x | 71.7* | -10.4
O=C(CC1c2ccccc2Oc2ccccc21)Nc1ccccc1C(F)(F)F | x | x | -0.9 | x | 101.8*
O=C(CN(Cc1ccc(F)cc1)C(=O)CCC(=O)Nc1nccs1)NCc1ccc(F)cc1 | 1.0 | x | -2.1 | 5.5 | 0.2
CCc1ccc(CN2CCN(C(=O)c3cccc(OC)c3OC)CC2)cc1 | x | -9.7 | 0.0 | 88.9* | -2.3
O=C(Nc1cccc(NC(=O)c2cccs2)c1)c1ccc2c(c1)OCO2 | -0.1 | x | -2.9 | 10.6 | -8.2
COc1ccc(-c2cn[nH]c2-c2ccc(OC)cc2O)cc1 | 9.1 | x | 3.4 | 58.3* | 3.4
CC(C)(C)n1nnnc1C(c1cccnc1)N(Cc1ccccc1)Cc1cccs1 (centres undefined) | x | -30.8 | 2.1 | 56.6* | x
CCN(CC)CCCOc1nc(C)nc2c1oc1ccccc12 | x | x | 64.5* | -66.8 | x
NC(=O)CN1C(=O)C2CCCCN2C(=O)c2ccccc21 (centres undefined) | x | 0.5 | -3.0 | -61.8 | x
CCC(C(=O)NC(C)(C)C)n1c(C(c2ccccc2)c2ccccc2)nc2ccccc21 (centres undefined) | x | x | x | 86.0* | -8.5
COc1cc2c(cc1[N+](=O)[O-])n(C(C)C)c(=O)n2C(C)C | 1.1 | x | 0.6 | 4.5 | 58.3*
Cc1csc2ncnc(NNC(=O)c3ccc(Cl)cc3)c12 | 1.0 | x | -2.3 | 65.7* | x
COc1cc2nc(N(CCN(C)C)C(=O)c3ccc4ccccc4c3)sc2cc1OC | x | -0.2 | 1.2 | x | x
COc1ccc(OC)c(NC(=O)CSc2nncc3ccccc23)c1 | -1.4 | x | -2.3 | 18.0 | 10.7
Nc1c(C(=O)Nc2ccc3c(c2)OCCO3)nnn1Cc1ccc(Cl)cc1 | -2.0 | x | -2.5 | -167.4 | 45.0*
CCn1c(COc2ccccc2)nnc1SCC(=O)Nc1cc(C)ccc1OC | x | -13.1 | x | x | -22.6
O=C(COC(=O)c1ccccn1)Nc1ncc(C(F)(F)F)cc1Cl | x | 0.3 | -2.2 | x | x
Nc1c(S(=O)(=O)c2ccccc2)cnc2c(-c3ccc(F)cc3)cnn12 | x | -13.5 | 0.4 | 68.0* | x
CCOC(=O)c1c(NC(=O)C[n+]2ccccc2)sc2c1CCCC2 | 7.3 | x | 16.7 | -4.5 | 13.0
CC(C)CC#Cc1ccc2c(c1)O[C@@H](CN(C)S(=O)(=O)c1ccc(F)cc1)[C@@H](C)CN([C@@H](C)CO)S2(=O)=O | x | -13.2 | x | 44.1[16.7 µM] | 4.8
CCN(CC)c1ccc(NC(=O)CSc2nc3nc(C)cc(C)c3c(=O)[nH]2)cc1 | -10.4 | -7.3 | 19.0 | -15.2 | 42.1*
CCCC(=O)OCCNc1cc(Sc2nc3ccccc3[nH]2)c2nonc2c1[N+](=O)[O-] | x | 20.5 | -0.7 | -31.5 | 75.6*
SMILES | AF4-AF9 inh | PGC1a acetyl inh | NSD2 HMT inh | Env fusion inh | INS-1E GSIS act
O=C(CCS(=O)(=O)c1ccc(Br)s1)NC1CCCC1 | x | x | -0.2 | 10.8 | x
O=c1[nH]c(Nc2ccc(F)cc2)cc2ccccc12 | x | 15.4 | 96.6* | -12.9 | -5.2
CCCC(=O)Nc1ccc2c(c1)C(=O)N(C)C[C@@H](OC)[C@@H](C)CN(CCc1ccccc1)[C@@H](C)CO2 | 0.4 | -6.2 | x | x | -4.3
CC(SC(=S)N(C)Cc1cccs1)C(=O)O (centres undefined) | -0.8 | x | 1.5 | 7.2 | 6.4
CC1(C)C2CC=C(/C=N/NC(=S)NCCc3ccccc3)C1C2 (centres undefined) | 5.4 | x | 1.1 | 67.3* | x
CCCCCc1c(-c2ccccc2OC)ncn1CCc1ccccc1OC | 9.9 | x | x | 69.4* | 9.5
O=C(c1ccco1)N1CCN(Cc2cc(=O)c(OCc3c(F)cccc3Cl)co2)CC1 | -0.7 | x | 2.3 | -0.6 | 19.4
CN(C)c1nc(=NCc2cccs2)ss1 | -12.8 | x | x | -29.2 | 71.5*
N#Cc1ccc(CN2CCN(C(=O)CNC(=O)Cc3cccc4ccccc34)CC2)cc1 | 3.0 | 9.6 | x | 71.1* | -33.8
Cc1ccc(-n2nc3ccc(NC(=O)c4ccco4)cc3n2)cc1 | x | -2.3 | -1.5 | x | 65.1*
CCCC(=O)O[C@@H]1C[C@@H](C)N(C(=O)c2ccccc2)c2ccc(C)cc21 | x | -8.5 | -2.4 | x | x
COc1ccc2nc3cc(Cl)ccc3c(C#N)c2c1 | -0.1 | -2.4 | x | -3.7 | x
COC(=O)C1=C(C)N(C)C(=NCc2ccc(OC)cc2)NC1c1ccc(C(F)(F)F)cc1 (centres undefined) | 1.0 | x | x | 55.2* | x
COc1ccc(NC(=O)N(C)C[C@@H]2Oc3ccc(NC(=O)CCCN(C)C)cc3C(=O)N([C@@H](C)CO)C[C@@H]2C)cc1 | 1.4 | 1.8 | x | x | 20.5
O=C(Nc1ccc2c(c1)OCCO2)c1cccnc1Oc1ccccc1 | -3.1 | x | -0.9 | 1.8 | 53.3
COCCCNC(=O)Cn1nnc(-c2ccc(NC(=O)c3ccccc3OC)cc2)n1 | x | -2.7 | 0.5 | -59.7 | x
Cc1cccc(NC(=O)c2ccc(S(=O)(=O)N3CC(C)OC(C)C3)cc2)n1 (centres undefined) | -0.7 | x | -2.7 | 56.2* | -9.7
Cc1ccccc1-c1ccc2c(c1)O[C@H](CN(C)C(=O)Nc1ccc(C(F)(F)F)cc1)[C@H](C)CN([C@@H](C)CO)S2(=O)=O | -0.4 | 0.0 | x | 56.1*[16.7 µM] | -8.1
CCCOc1ccc(Cn2cnc3ccccc32)cc1 | x | 7.3 | 1.1 | 60.1* | -50.6
Cc1cccc(NC(=O)c2ccc(S(=O)(=O)N3CCCCCC3)cc2)n1 | -0.7 | 3.0 | -4.3 | -9.8 | -7.9
Cc1nc(C(=O)Nc2ccc(Cl)cc2)sc1C1(C)CC(c2cccc([N+](=O)[O-])c2)=NO1 (centres undefined) | 5.2 | x | x | 55.0* | 6.6
OC[C@@H]1[C@@H](c2ccc(C#CC3CCCC3)cc2)[C@H]2CN(CCC(F)(F)F)CCCCN12 | 23.0 | -57.3 | x | x | 169.7*
CCNc1nc(NC(C)C)nc(N(C#N)C(C)C(=O)N(C)C)n1 (centres undefined) | x | -2.5 | -7.6 | x | x
CCCN(C(=O)CCc1cn(CCC)c2ccccc12)c1ccc(N(C)c2ccccn2)cc1 | x | x | x | 6.9 | x
